SUMO Mot1 rescue: SUMOylation pathway inhibition by Mot1-301 growth rescue; S. cerevisiae Mot1-301 growth rescue, ATP luminescence, 38.5C; percent above DMSO median, 100 means doubled; hit rate 1% among 320,000; growth rescue, % at 18.8 µM;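 active = every valid replicate shows activation above 250% relative to neutral control wells; inactive = the rest, any valid replicate at or below 250%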;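 note: OY570 slx delta 5 strain wells were the positive control but not used for scaling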
HIF activator: HIF pathway transcriptional activation. U2OS HRE-luciferase reporter, luminescence; normalized: DMSO 0%, desferrioxamine 100%. activation, % at 7.5 µM (by protocol). hit rate 0.32% among 300,000. AID 1910;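 active = mean activation of at least 10% of the iron chelator positive control signal, with at least half of replicates also reaching 10%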
ALR H2O2 inh: blocks human ALR sulfhydryl oxidase activity | P55789 | purified ALR, DTT oxidation, H2O2 HRP-luminol luminescence | inhibition, % (test concentration not listed) | hit rate 3.8% among 290,000 | AID 485317;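 active = mean replicate inhibition above about 79%, with every replicate also reaching it, limit read from the data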
Target sequence (P55789 whole entry, looked up): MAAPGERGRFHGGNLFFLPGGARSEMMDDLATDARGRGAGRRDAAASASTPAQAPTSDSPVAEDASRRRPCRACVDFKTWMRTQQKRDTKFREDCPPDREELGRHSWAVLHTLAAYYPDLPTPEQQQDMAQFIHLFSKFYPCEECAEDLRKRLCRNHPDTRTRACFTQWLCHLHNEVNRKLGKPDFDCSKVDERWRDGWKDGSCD
PfM18AAP inh-1: blocks P. falciparum M18 aspartyl aminopeptidase; recombinant PfM18AAP, H-Glu-NHMec fluorogenic cleavage; inhibition, % at 7.35 µM; hit rate 1.2% among 290,000; AID 1822;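 active = inhibition above the campaign mean inhibition over all tested compounds plus 3 SD, cut at about 28% in these data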;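 note: 0% = plate median of test compound wells and 100% = 2 mM ZnCl2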
PfM18AAP inh-2: confirmation of Plasmodium falciparum M18 aspartyl aminopeptidase inhibitors; shares compounds with PfM18AAP inh-1; hit rate 28% among 2,400; recombinant PfM18AAP, H-Glu-NHMec fluorogenic cleavage; AID 2170; inhibition, % at 7.35 µM;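 active = mean inhibition over replicate wells above the hit cutoff set for the earlier primary screen, cut at about 29% in these data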;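 note: 0% = median of test compound wells and 100% = 2 mM ZnCl2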
CTSL1 confirm: counter-screen for PFM18AAP inhibitors: confirmation of human cathepsin L inhibitors. shares compounds with PfM18AAP inh-1. 2,400 tested, under 10 active. purified cathepsin L1, Z-Leu-Arg-MCA fluorescence. inhibition, % at 5.96 µM;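 active = average inhibition across replicates above the hit cutoff set in the earlier primary screen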;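 note: 0% = median of test compound wells and 100% = Z-Phe-Ala-diazomethylketone 1 µM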
Target sequence (P07711 whole entry, looked up): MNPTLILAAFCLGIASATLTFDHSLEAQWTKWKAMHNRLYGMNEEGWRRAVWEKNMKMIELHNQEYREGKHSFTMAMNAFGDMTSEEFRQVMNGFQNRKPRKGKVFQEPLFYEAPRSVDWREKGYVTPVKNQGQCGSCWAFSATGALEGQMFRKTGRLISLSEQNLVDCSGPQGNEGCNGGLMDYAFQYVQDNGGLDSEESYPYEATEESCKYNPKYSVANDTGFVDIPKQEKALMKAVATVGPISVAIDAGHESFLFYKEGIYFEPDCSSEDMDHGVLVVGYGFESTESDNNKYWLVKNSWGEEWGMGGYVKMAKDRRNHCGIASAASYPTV
Mot1 SUMO dose: SUMO pathway inhibitors in yeast Mot1-301 growth. shares compounds with SUMO Mot1 rescue. S. cerevisiae Mot1-301 galactose growth, ATP luminescence, 24 h; -100 = growth of slx-deleted rescue strain. growth activity, percent, % at 42 µM. 2,300 tested, under 10 active. AID 493004;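 active = Signal drops as the depositor expects, and the fitted half-maximal dose is no more than ten times the top valid tested dose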;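 note: more negative values mean stronger growth rescue toward the control strain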
* hit, by the source's call; / = not tested or not shown; + = active, no number. Compounds with a hit are over-represented: about 5.3% of the library has one in this group of screens.

SMILES	SUMO Mot1 rescue	HIF activator	ALR H2O2 inh	PfM18AAP inh-1	PfM18AAP inh-2	CTSL1 confirm	others
CCN(CC)S(=O)(=O)c1cc([N+](=O)[O-])ccc1NNC(=O)Nc1ccc(Cl)c(Cl)c1	-11.6	-8.8	-1.5	50.5*	13.4	5.2
COc1ccc(/C(C)=N/Nc2nc3ccccc3nc2C)cc1OC	-16.5	0.0	63.9	38.6*	-20.6	3.1
COc1ccc(N2CCN(C(=O)CSc3ccc(C)cc3)CC2)cc1	0.9	-0.1	0.5	0.7	/	/
Cc1nnc(N/N=C/c2c(Cl)cccc2Cl)n1N	-5.0	0.0	-16.4	50.6*	-52.3	4.5
N#C/C(=C/c1ccc(N2CCOCC2)o1)C(=O)Nc1ccccc1	/	3.7	/	5.4	/	/
C=CCOC(=O)C1=C(C)Nc2ncnn2C1c1cc(Br)ccc1F (stereo not given)	-12.6	0.4	-5.0	-6.3	/	/
O=C(NC1CCCCC1)C(c1ccncc1)N(Cc1ccc2c(c1)OCO2)C(=O)C(F)(F)F (stereo not given)	576.7*	0.0	15.6	41.1*	16.2	9.0	Mot1 SUMO dose=0.1
C=CCc1c(Cl)nc(C)nc1NCc1ccccc1	-23.1	0.6	/	1.0	/	/
CCOC(=O)Cc1csc(NC(=O)NC2(C(F)(F)F)Oc3ccccc3O2)n1	770.2*	-0.4	33.8	90.1*	67.6*	0.6	Mot1 SUMO dose=0.4
COc1ccc(C2=NN3C(=O)c4c(ccc(OC)c4OC)C3C2)cc1 (stereo not given)	252.9	0.0	10.1	-5.1	/	/
CCN(CC)S(=O)(=O)c1ccc(C(=O)NCCc2cc3c(OC)ccc(OC)c3[nH]c2=O)cc1	437.6*	-0.5	-16.3	4.2	/	/	Mot1 SUMO dose=-0.5
Cc1ccc(S(=O)(=O)/N=C(/Nc2ccc([N+](=O)[O-])cc2[N+](=O)[O-])c2ccccc2)cc1	415.4*	/	-21.1	/	/	/	Mot1 SUMO dose=-0.9
Cc1noc(COc2ccccc2OCC(N)=O)n1	-1.6	-0.1	-4.3	/	/	/
O=CN/C=C/c1cc(O)ccc1O	19.9	/	98.2*	60.8*	82.5*	0.2
C=C(C)CCC1(C)NC(=O)N(c2ccccc2)N1 (stereo not given)	10.9	0.1	4.9	0.1	/	/
COc1ccc(C2=Nc3ccccc3OC2)cc1	/	4.7	9.7	39.1*	-26.0	-1.3
Cn1ccc(C(=O)N/N=C/c2cccnc2)n1	110.3	-3.4	0.9	-5.8	/	/
CCOc1ccc(NC(=O)c2nn(C)c(C(=O)Nc3ccc(OCC)cc3)c2[N+](=O)[O-])cc1	3.7	-0.4	1.5	9.9	/	/
O=C(c1ccco1)N1CCN(C(=O)N2CCCC2)CC1	0.1	0.4	/	0.1	/	/
O=C(c1ccco1)N1CCN(C(=O)N2CCCCC2)CC1	-1.6	-0.3	-0.5	89.6*	-35.0	-3.1
Cc1ccc(NC(=S)Nn2cnnc2)cc1	-15.6	0.2	6.6	77.4*	67.3*	0.3
O=C(NNc1nc2cc3c(cc2s1)OCCO3)c1ccccc1	6.4	3.5	43.4	54.5*	26.5	0.2
Cc1cc(C)c2cc(CN(Cc3ccco3)C(=O)NCc3ccccc3)c(=O)[nH]c2c1	8.6	0.3	-5.7	35.0*	-18.9	-1.9
Cc1cc(N)ccc1-n1c(C)ccc1C	-8.3	-0.5	17.5	21.9	/	/
C/C(=N/NC(=O)NC12CC3CC(CC(C3)C1)C2)c1ccccc1	3.9	-2.3	-0.3	-14.0	/	/
SMILES	SUMO Mot1 rescue	HIF activator	ALR H2O2 inh	PfM18AAP inh-1	PfM18AAP inh-2	CTSL1 confirm	others
O=C(c1ccco1)N1CCCC(c2nc(-c3ccc(S(=O)(=O)NCc4ccccc4)cc3)no2)C1 (stereo not given)	-21.8	-1.3	-25.6	2.3	/	/
Cc1cc(NC(=O)COC(=O)c2ccco2)no1	/	-1.2	1.6	-14.1	/	/
COc1cccc(CN(C)C(=O)C2CCC(=O)N(Cc3cccc(F)c3)C2)c1 (stereo not given)	722.0*	-0.5	-1.0	-3.7	/	/	Mot1 SUMO dose=-1.0
CCC(C)c1ccccc1NC(=O)c1cccc(-n2cnnn2)c1 (stereo not given)	3.8	/	-6.2	/	/	/
Clc1ccc(N=c2ssnc2Cl)nc1	654.8*	-0.4	36.9	38.7*	23.5	-4.5	Mot1 SUMO dose=0.1
CN(C)/N=C/C=C1\CCC/C(=C\c2ccc(F)c(F)c2)C1=O	131.2	4.7	-11.5	37.8*	25.7	4.2
Cc1ccc(NC(=O)Cn2sc3nc(C)cc(C)c3c2=O)c(Cl)c1	558.6*	-0.3	-3.6	67.0*	45.4*	4.7	Mot1 SUMO dose=0.4
Cc1cc(C)c(S(=O)(=O)c2cccc(C)c2C)c(=O)[nH]1	414.6*	-14.8	/	-14.1	/	/	Mot1 SUMO dose=-0.4
N#CCC(=O)N/N=C1\CCCCC1C1CCCCC1 (stereo not given)	-4.7	1.2	5.9	44.4*	-28.6	-5.8
Cc1cc(C)n(-c2cc(O)c(-n3nc(C)cc3C)cc2O)n1	230.0	-0.1	89.1*	45.6*	23.8	4.7
CCOc1cc(NC(=S)Nc2ccccc2)c(OCC)cc1NC(=O)c1ccc(OC)cc1	-1.0	-0.5	-10.6	11.1	/	/
Cc1ccc(S(=O)(=O)N(C)c2ccc(OC(=O)CN3C(=O)NC4(CCCC4)C3=O)cc2)cc1C	+	-8.6	-9.3	/	/	/	Mot1 SUMO dose=0.4
Oc1ccc(/C=N/n2cc(-c3ccccc3)[nH]c2=S)cc1	/	2.1	98.8*	61.1*	41.5*	4.2
COc1ccc(CNC(=O)CN2C(=O)COc3ccc(S(=O)(=O)N4CCC(C)CC4)cc32)cc1	-6.0	0.1	/	1.9	/	/
CCN(CC)c1ccc(C(=O)NN)cc1	-4.1	-0.2	1.7	-26.7	/	/
Cc1nc(NC(=O)COC(=O)C2CC2C)c(Cl)cc1Cl (stereo not given)	12.6	/	-2.0	/	/	/
Cc1ccc(C2C(C#N)=C(N)Oc3n[nH]c(-c4cccs4)c32)cc1 (stereo not given)	134.6	-0.7	74.3	8.9	/	/
CCOC(=O)c1sc(N2C(=O)C(O)=C(C(=O)c3ccco3)C2c2ccccc2)nc1C (stereo not given)	/	/	/	19.4	/	/
CCOC(=O)c1sc(N2C(=O)C(O)=C(C(=O)c3ccco3)C2c2ccco2)nc1C (stereo not given)	-1.6	0.8	/	32.0*	-43.4	-1.7
Cc1c(Cl)cn2c(=O)cc(CN(C)Cc3nc4ccccc4c(=O)[nH]3)nc2c1Cl	2.5	0.4	1.3	-4.7	/	/
Cc1ccnc2ccc(SC(F)(F)F)cc12	27.5	-0.2	-0.3	3.1	/	/
Nc1ccc(S(=O)(=O)c2ccc(Cl)cc2)cc1	-21.8	0.1	-4.4	-1.8	/	/
Cc1cc(C)cc(NC(=O)COC(=O)c2ccc3c(c2)OCCO3)c1	20.9	/	-4.9	/	/	/
O=c1c2ccccc2c(/C=N/n2cnnc2)c(O)n1-c1ccccc1	-8.8	-0.6	29.6	65.0*	72.1*	0.5
O=C(Nc1cccc(C(=O)Nc2ccc(F)cc2F)c1)c1ccccc1	+	-1.6	-3.2	5.8	/	/	Mot1 SUMO dose=-1.2

Screening data (PubChem)
